Values joined by “and” are separate entries in the source; they are usually repeats but may differ in a detail not shown here. Identical values can stand only once. Results filed as inconclusive are left out. Active and inactive are the calls of the source. The call rests on the fitted dose curve; in most records, active means well fitted curve in the direction sought with a large enough effect; inconclusive means small, poorly fitted or top-dose-only effect, or another doubt; inactive means no such curve, though single readings can be large; an effect the other way counts as inactive or inconclusive.
How the values were obtained:
[1] = Viability qHTS for spleen associated tyrosine kinase inhibitor (SYKi) naive MV4-11 cells (AID 1963823); further: nearly all actives have a fitted effect of over 40% in size
Method in brief: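 Luminescence from CellTiter-Glo, developed 10 min at room temperature, gave viability of MV4-11 cells never exposed to SYK inhibitor. Cells (500/well) had been incubated with compounds for 72 hr under standard culture conditions.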

[2] = Viability qHTS for spleen associated tyrosine kinase inhibitor (SYKi) drug resistant MV4-11 cells (AID 1963824); further: nearly all actives have a fitted effect of over 35% in size
Method in brief: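 CellTiter-Glo luminescence, read 10 min after reagent addition, reports viability after a 72 hr compound exposure. Cells are an MV4-11 line made resistant to SYK inhibition, seeded at 500 per well onto compound-containing plates.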

[3] = Cellular viability qHTS for adrenocortical cancer (ACC) cell line NCI-H295R (AID 1963990); further: nearly all actives have a fitted effect of over 60% in size
Method in brief: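 CellTiter-Glo ATP luminescence, read 48 h after compound addition, measured viability of NCI-H295R adrenocortical cells grown serum-free with ITS. Final concentrations spanned up to 46 uM. Data normalized to DMSO and doxorubicin, fitted for IC50 and maximal response.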

[4] = Quantitative highthroughput screen to assess conditional lethalithy of NOMO1 cells grown in RPMI1640 with untreated serum (RPMI+s) (AID 1963876); further: nearly all actives have a fitted effect of over 35% in size;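 on Viability: 100% = DMSO wells and 0% = empty wells without cells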
Method in brief: (§1)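 Each medium arm—HPLM with 10% dialyzed FBS, or RPMI1640 with 5 mM glucose and 10% untreated or dialyzed FBS—was screened against an 11-point, 3-fold compound titration for 48 h at 37 °C, with CellTiter-Glo luminescence as endpoint.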

[5] = Quantitative highthroughput screen to assess conditional lethalithy of NOMO1 cells grown in RPMI1640 with dialyzed fetal bovine serum (RPMI+ds) (AID 1963877); further: nearly all actives have a fitted effect of over 30% in size;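 on Viability: series mostly up to about 46 µM; 100% = DMSO control wells and 0% = empty wells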
Method in brief: as §1

[6] = Quantitative highthroughput screen to assess conditional lethalithy of NOMO1 cells grown in Human Plasma-Like Medium with dialyzed fetal bovine serum (HPLM+ds) (AID 1963878); further: nearly all actives have a fitted effect of over 35% in size;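 on Viability: 100% = DMSO wells and 0% = empty wells on each plate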
Method in brief: as §1

[7] = Quantitative highthroughput screen to assess conditional lethalithy of P12 Ichikawa cells grown in Human Plasma-Like Medium with dialyzed fetal bovine serum (HPLM+ds) (AID 1963879); conditions: Potency: viability; further: nearly all actives have a fitted effect of over 35% in size; on Viability: series mostly up to about 46 µM
Method in brief: as §1

[8] = Quantitative highthroughput screen to assess conditional lethalithy of P12 Ichikawa cells grown in RPMI1640 with dialyzed fetal bovine serum (RPMI+ds) (AID 1963880); conditions: Potency: P12-Ichikawa viability; further: nearly all actives have a fitted effect of over 35% in size;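 on Viability: 100% = DMSO wells and 0% = empty wells on each plate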
Method in brief: as §1

[9] = Quantitative highthroughput screen to assess conditional lethalithy of P12 Ichikawa cells grown in RPMI1640 with untreated serum (RPMI+s) (AID 1963881); conditions: Potency: viability; further: nearly all actives have a fitted effect of over 35% in size;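 on Viability: series mostly up to about 46 µM; 100% = DMSO wells and 0% = empty wells without cells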
Method in brief: as §1

[10] = Quantitative highthroughput screen to assess conditional lethalithy of SEM cells grown in Human Plasma-Like Medium with dialyzed fetal bovine serum (HPLM+ds) (AID 1963882); further: nearly all actives have a fitted effect of over 35% in size; on Viability: series mostly up to about 46 µM
Method in brief: as §1

[11] = Quantitative highthroughput screen to assess conditional lethalithy of SEM cells grown in RPMI1640 with unreated serum (RPMI+s) (AID 1963883); further: nearly all actives have a fitted effect of over 35% in size;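 on Viability: 100% = DMSO wells and 0% = empty wells without cells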
Method in brief: as §1

[12] = Quantitative highthroughput screen to assess conditional lethalithy of SEM cells grown in RPMI1640 with dialyzed fetal bovine serum (RPMI+ds) (AID 1963884); further: nearly all actives have a fitted effect of over 35% in size;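 on Viability: series mostly up to about 46 µM; 100% = DMSO control wells and 0% = empty wells without cells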
Method in brief: as §1

[13] = Cellular viability qHTS for adrenocortical cancer (ACC) cell line SW-13 (AID 1963989); conditions: SW-13 ACC cells viability, CellTiter-Glo, 48 h; activity (max response): stronger effect = lower value; further: nearly all actives have a fitted effect of over 65% in size;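 on activity (max response): cells grown in serum-free medium with ITS supplement; on the % scale 0 is the no-effect control and ±100 the full control effect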
Method in brief: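 Viability was read as CellTiter-Glo luminescence after 48 h compound treatment (up to 46 uM final) of SW-13 cells grown serum-free; titration curves were fit with a four-parameter logistic model to give IC50 and efficacy.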
Potency means the concentration at half of the fitted maximal effect.

CNC(=O)[C@@H](NC(=O)[C@H](CC(C)C)[C@H](O)C(=O)NO)C(C)(C)C
active: Potency [1] 13.2 µM | Potency [2] 10.5 µM
inactive: Potency [3]

CN(C)/C(N)=N/C(=N)N
inactive: Potency [1] | Potency [2] | Potency [3]

OC(c1ccc(-c2ccc(CN3CCN(Cc4ccncc4)CC3)cc2)c(F)c1)(C(F)(F)F)C(F)(F)F
inactive: Potency [3]
active: Potency [1] 4.17 µM | Potency [2] 5.9 µM

Cn1cc(-c2ccc(-c3cncc(Cl)c3N3CCC4(CCNC4=O)CC3)cc2)cn1
inactive: Potency [3]
active: Potency [1] 5.25 µM | Potency [2] 1.48 µM

CCS(=O)(=O)CCn1c([N+](=O)[O-])cnc1C
active: Potency [3] 25900 nM
inactive: Potency [1] | Potency [2]

COc1cc(OC)c(/C=C/S(=O)(=O)Cc2ccc(OC)c(OP(=O)(O)O)c2)c(OC)c1
active: Potency [1] 0.0118 µM | Potency [2] 0.0148 µM | Potency [3] 28.2 nM

Cc1cc(F)c(C(=O)Nc2cccc(-c3nncn3C(C)C)n2)cc1-n1cnc(C2CC2)c1
active: Potency [1] 5.25 µM | Potency [2] 5.25 µM | Potency [3] 14100 nM

CO[C@@H]1[C@@H](OC)[C@H](C)[C@@](O)(CC(=O)O)O[C@H]1[C@H](C)[C@H]1O[C@@]2(CC[C@@](C)([C@H]3CC[C@@](C)([C@@H]4O[C@@H]([C@H]5O[C@](C)(O)[C@H](C)C[C@@H]5C)C[C@@H]4OC4C[C@H](OC)[C@@H](OC)[C@H](C)O4)O3)O2)C[C@H](O)[C@H]1C (stereo partly specified)
active: Potency [1] 0.376 µM | Potency [2] 0.596 µM | Potency [3] 1160 nM

Nc1nc(-c2nn(Cc3ccccc3F)c3ncccc23)nc(N)c1N1CCOCC1
inactive: Potency [1] | Potency [4] | Potency [5] | Potency [6] | Potency [7] | Potency [8] | Potency [9] | Potency [10] | Potency [11] | Potency [12] | activity (max response) [13] 8.84% | Potency [3]

CC(C)NC(=O)C1CCC(n2c(NC(=O)c3ccc(F)cc3)nc3ccc(CN4CCC(C(C)(C)O)CC4)cc32)CC1 (stereo unspecified)
active: Potency [1] 1.02 µM | Potency [2] 2.04 µM | Potency [3] 10100 nM

C=CC[C@@H]1/C=C(\C)C[C@H](C)C[C@H](OC)[C@H]2O[C@@](O)(C(=O)C(=O)N3CCCC[C@H]3C(=O)O[C@H](/C(C)=C/[C@@H]3CC[C@@H](O)[C@H](OC)C3)[C@H](C)[C@@H](O)CC1=O)[C@H](C)C[C@@H]2OC
inactive: Potency [3]
active: Potency [1] 18.6 µM | Potency [2] 14.8 µM

CC#C[C@@H](CC(=O)O)c1ccc(OCc2cccc(-c3ccc(C(F)(F)F)cc3)c2)cc1
active: Potency [1] 18.6 µM | Potency [2] 16.6 µM | Potency [3] 31600 nM

CC(C)(C)NC(=O)[C@@H]1CN(Cc2cccnc2)CCN1C[C@@H](O)C[C@@H](Cc1ccccc1)C(=O)N[C@H]1c2ccccc2C[C@H]1O
inactive: Potency [1] | Potency [2] | Potency [3]

COC(C)(C)CCn1nc(Nc2c(C)cccc2C)c2cnc(Nc3ccc(OCCN4CCCC4)c(F)c3)nc21
active: Potency [1] 731 nM and 742 nM | Potency [2] 1.03 µM and 1.66 µM | Potency [3] 3980 nM

COc1ccc(C2Sc3ccccc3N(CCN(C)C)C(=O)C2OC(C)=O)cc1 (stereo unspecified)
inactive: Potency [1] | Potency [4] | Potency [5] | Potency [6] | Potency [7] | Potency [8] | Potency [9] | Potency [10] | Potency [11] | Potency [12]

CC[C@@]1(O)C(=O)OCc2c1cc1n(c2=O)Cc2cc3cc(O)ccc3nc2-1
active: Potency [1] 0.0186 µM | Potency [4] 118 nM | Potency [5] 148 nM | Potency [6] 83.3 nM | Potency [7] 33.2 nM | Potency [8] 29.6 nM | Potency [9] 29.6 nM | Potency [10] 52.6 nM | Potency [11] 41.8 nM | Potency [12] 46.9 nM | Potency [13] 224 nM | Potency [3] 1580 nM

CCOc1ccc(NS(=O)(=O)c2ccc(N)cc2)nn1
inactive: Potency [1] | Potency [2] | Potency [3]

CC(=O)OCC(=O)[C@@]1(O)[C@H](OC(C)=O)C[C@H]2[C@@H]3CCC4=CC(=O)C=C[C@]4(C)[C@@]3(F)[C@@H](O)C[C@@]21C
inactive: Potency [1] | Potency [2] | Potency [3]

Cc1cn2cc(C(=O)N(C)CCO)cc(N[C@@H]3CCOc4cccc(C)c43)c2n1
inactive: Potency [4] | Potency [5] | Potency [6] | Potency [7] | Potency [8] | Potency [9] | Potency [10] | Potency [11] | Potency [12] | activity (max response) [13] -15% | Potency [3]
active: Potency [1] 2.95 µM

COC(=O)C1=C(C)NC(C)=C(C(=O)OC)C1c1ccccc1[N+](=O)[O-]
active: Potency [1] 13.3 µM | Potency [2] 11.9 µM | Potency [3] 9200 nM

O=C1c2cccc(O)c2C(=O)c2c(O)cc(CO)cc21
active: Potency [1] 8.33 µM
inactive: Potency [4] | Potency [5] | Potency [6] | Potency [7] | Potency [8] | Potency [9] | Potency [10] | Potency [11] | Potency [12] | activity (max response) [13] 13.5% | Potency [3]

C=CC(=O)N1CCC(Oc2cc3c(Nc4ccc(Cl)c(Cl)c4F)ncnc3cc2OC)CC1
active: Potency [1] 1.03 µM | Potency [2] 4.68 µM | Potency [3] 25100 nM

Cc1nc2ccc(-n3ncc(C(=O)c4cc5ccccc5[nH]4)c3N)cc2[nH]1
inactive: Potency [3]
active: Potency [1] 2.59 µM | Potency [2] 2.59 µM and 4.68 µM

CN(C)Cc1cccc(N=C(c2ccccc2)c2c(O)[nH]c3cc(C(N)=O)ccc23)c1
inactive: Potency [3]
active: Potency [1] 0.468 µM | Potency [2] 2.91 µM and 1.18 µM

O=C(O)c1cccnc1Nc1cccc(C(F)(F)F)c1
inactive: Potency [1] | Potency [4] | Potency [5] | Potency [6] | Potency [7] | Potency [8] | Potency [9] | Potency [10]

CCNC(=O)C#Cc1ccc2c(C(=Nc3ccc(CN(C)C)cc3)c3ccccc3)c(O)[nH]c2c1
active: Potency [1] 0.0126 µM | Potency [2] 0.0317 µM | Potency [3] 2850 nM

From PubChem BioAssay (NCATS)
